ATXN2 expr inh – Primary qHTS for Inhibitors of ATXN expression. HEK-293 ATXN2-luciferase reporter, luminescence, 24 h. Potency, µM (doses to about 57 µM), actives largely listed as inhibitors. hit rate 0.72% among 360,000. AID 1745845, 2022; also: nearly all actives have a fitted effect of over 55% in size
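ATXN2-luciferase reporter cells (luciferase flanked by upstream and downstream ATXN2 gene portions) were treated 24 h at 37 °C with compounds at up to 57 uM. SteadyGlo luminescence gave expression; GF-AFC fluorescence gave viability.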
KB-3-1 tox – qHTS assay for MDR1-selective chemotherapeutics: Primary screen using the parental adenocarcinoma cell KB-3-1; KB-3-1 viability, CellTiter-Glo ATP luminescence, 72 h; Potency, µM (titrated, usually from 46.1 µM), actives largely listed as cytotoxic; hit rate 1.4% among 400,000; AID 1347075, 2019; also: nearly all actives have a fitted effect of over 60% in size
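Here the drug-naive KB-3-1 line serves as comparator for MDR sub-line selectivity; cells received compound titrations, 72 h at 37 °C, then CellTiter-Glo readout.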
S2 tox – Viability Counterscreen for Primary qHTS for Inhibitors of ATXN expression; hit rate 0.49% among 400,000; Potency, µM (titrated, usually from 56.7 µM), most hits filed as cytotoxic; S2 cells (HEK-293 line with an ATXN2-luciferase reporter) viability, CellTiter-Fluor protease fluorescence, 24 h; AID 651635, 2014; also: nearly all actives have a fitted effect of over 40% in size
KB-V1 MDR tox – qHTS assay for MDR1-selective chemotherapeutics: Primary screen using the drug-selected MDR subline cells KB-V1; AID 1347076, 2019; KB-V1 MDR cells viability, CellTiter-Glo, 72 h; Potency, µM (titrated, usually from 46.1 µM), most hits filed as cytotoxic; hit rate 3.4% among 400,000; also: nearly all actives have a fitted effect of over 60% in size
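In this primary screen, KB-V1 cells overexpressing P-gp are incubated with library compounds (lowest to highest concentration) for 72 h at 37 degrees C before a luminescent ATP viability read.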
HepG2 viability – qHTS for Inhibitors of TGF-b: Cytotox Counterscreen | HepG2 CAGA-GFP viability, ATP luminescence, 18 h | Potency, µM (series often up to 46.1 µM), actives largely listed as cytotoxic | hit rate 0.76% among 410,000 | AID 588856, 2011
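CellTiter-Glo luminescence gave cytotoxicity after 18 hours at 37 degrees C. The cells were HepG2 CAGA-GFP in 1% FBS DMEM, stimulated with 500 pg/mL TGF-beta after compound addition. %Activity was normalised to no-cell wells (complete cell-killing) and DMSO (no toxicity), and curves were fitted and classified.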
TGFb inhibitor – qHTS for Inhibitors of TGF-b. HepG2 CAGA-GFP TGF-b/SMAD3 reporter, GFP fluorescence, 18 h; TGF-beta stimulated, 500 pg/mL final. Potency, µM (highest dose often 46.1 µM), usual class: inhibitors. hit rate 1.2% among 410,000; also: nearly all actives have a fitted effect of over 65% in size
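Smad-responsive CAGA-GFP expression was quantified in HEPG2 cells exposed to compounds and 500 pg/mL final TGF-beta for 18 h at 37 degrees C; unstimulated wells defined full inhibition.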
Of the large screens only hits and unclear results are named; the others gave an inactive call. The list is not random: actives were taken first. Their share in the collection is about 5.9%. Calls follow the shape of the dose curve; as a rule, active = well fitted curve in the direction sought with a large enough effect; inconclusive = small, poorly fitted or top-dose-only effect, or another doubt; inactive = no such curve, though single readings can be large; an effect the other way counts as inactive or inconclusive.

O=C1C2C3C=CC(C4CC34)C2C(=O)N1CCc1ccccc1 (centres undefined)	KB-V1 MDR tox 18.4µM
CCN(CC)CCNC(=O)c1cc2c(=O)n(C)c3cc(Cl)ccc3c2s1	KB-V1 MDR tox inconclusive
COc1ccc(CN2CCCC(CNC(=O)c3ccc(F)cc3)C2)c(C)c1C (centres undefined)	HepG2 viability 7.94µM (no result: ATXN2 expr inh)
COc1ccc(NC(=O)N(C)C[C@@H]2OCc3ccccc3-c3c(n(C)c4ccccc34)C(=O)N([C@H](C)CO)C[C@H]2C)c(OC)c1	ATXN2 expr inh inconclusive, KB-3-1 tox inconclusive, S2 tox inconclusive
CC(C)C[C@H]1CN=C(Nc2ccccc2)N1CCCC1CCCCC1	ATXN2 expr inh 25µM (no result: S2 tox)
O=c1[nH]ncc(N/N=C\c2cccnc2)c1Cl	KB-V1 MDR tox inconclusive (no result: ATXN2 expr inh)
Oc1ccc(NCc2ccc(OCc3ccccc3Cl)cc2)cc1	ATXN2 expr inh inconclusive, HepG2 viability 7.08µM, TGFb inhibitor 5.01µM (no result: S2 tox)
CCCCN(C)Cc1c(C(=O)N2CCc3ccccc3C2)nc2ccc(Cl)cn12	KB-V1 MDR tox inconclusive
Nc1cc(=O)[nH]c(SCCSc2cc(Cl)ccc2Cl)n1	KB-3-1 tox 0.73µM, KB-V1 MDR tox 0.41µM
CCOC(=O)c1cnc2c(C(F)(F)F)cccc2c1Nc1cccc(C(=O)OC)c1	none
COC(=O)c1ccc(C(=O)N(Cc2ccccc2)c2ccccc2)cc1	none
Oc1c(C(Nc2ccccn2)c2ccccn2)ccc2cccnc12 (centres undefined)	ATXN2 expr inh 5µM, KB-3-1 tox 15µM, S2 tox inconclusive, KB-V1 MDR tox 5.8µM
Cc1ccc2[nH]c(=O)c(-c3nc4ccccn4c3NCc3ccco3)cc2c1	KB-V1 MDR tox 8.2µM
COc1ccc(C2Nc3ccccc3C(=O)N2NC(C)=O)cc1OC (centres undefined)	S2 tox inconclusive
COc1ccc(-n2c(SCC(=O)NCc3ccccc3)nc3c([nH]c4ccccc43)c2=O)cc1	none
CC1CCCC(NC(=O)COC(=O)c2ccc([N+](=O)[O-])o2)C1C (centres undefined)	HepG2 viability 3.2µM
Fc1cccc(-c2nnn3c2nc(NC2CCCCC2)c2ccccc23)c1	none
COc1ccc(S(=O)(=O)N2c3cc(Cl)ccc3Oc3nc4ccccc4nc32)cc1	KB-3-1 tox 2.1µM, KB-V1 MDR tox 7.3µM
CCOc1ccc(CCNC(=O)c2cnc3sc(N4CCOCC4)nn3c2=O)cc1	none (no result: ATXN2 expr inh, KB-3-1 tox, S2 tox, KB-V1 MDR tox)
CCC(C)(C)n1nnnc1C(C(C)C)N(Cc1cccnc1)Cc1ccco1 (centres undefined)	none
Cc1ccc(S(=O)(=O)N2CCCOC2CNC(=O)C(=O)NCCC2=CCCCC2)cc1 (centres undefined)	KB-3-1 tox inconclusive, KB-V1 MDR tox 2.9µM
Cc1nc(Nc2nc3ccccc3o2)nc2c1CCCC2	none (no result: ATXN2 expr inh, S2 tox, HepG2 viability, TGFb inhibitor)
O=C(c1cc(-c2cccs2)nn1-c1ccccc1)N1CCN(S(=O)(=O)c2ccccc2)CC1	KB-V1 MDR tox 16µM
CCn1c(CCNC(=O)c2ccc(OC)c(OC)c2)nc2ccccc21	KB-V1 MDR tox 3.7µM
COc1ccc(OC)c(-c2cc(C(=O)Nc3cnn(Cc4ccc(Cl)cc4Cl)c3)no2)c1	S2 tox inconclusive, KB-V1 MDR tox inconclusive
COc1cccc(Nc2nc(C(N)C(C)C)cs2)n1 (centres undefined)	KB-3-1 tox inconclusive
CCCc1nn2c(=O)cc(COC(=O)CNC(=O)COc3ccc(C)cc3)nc2s1	TGFb inhibitor inconclusive
CC(C)(C)OC(=O)CNC(=O)c1[nH]cnc1C(=O)Nc1ccc(CNC(=O)OC(C)(C)C)cc1	ATXN2 expr inh 31.6µM, KB-3-1 tox inconclusive, S2 tox inconclusive, KB-V1 MDR tox inconclusive, TGFb inhibitor inconclusive

Assay outcomes from PubChem BioAssay.
